The panel holds about 83,000 compounds, 20% with a hit somewhere; the sample as a whole holds those more often.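 The test compound was applied at a single concentration to cells in 96-well plates for 48 hours, and percent growth was recorded.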 Values without a mark were called inactive. Activity calls are given as the source filed them. How the source made its calls: active means growth percent below 10; inactive means the rest.

The assay deals with OVCAR-4 ovarian. Description: NCI-60 one-dose screen, 48 h (100 = growth as untreated, 0 = no growth, -100 = all killed). The following applies: 10 µM.
Turning to `CC(=O)Nc1nc(-c2ccc(N3CCN(C)CC3)c(NS(=O)(=O)c3cccc4c(N(C)C)cccc34)c2)cs1`, the growth was 68.8%.
`CN1CCN(Cc2ccc(C(=O)Nc3cccc(Nc4ccc5cc(O)ccc5n4)c3)cc2C(F)(F)F)CC1`: the growth is 6.75% (active).
Consider `O=C(c1ccc(O)cc1)C1[C@H](c2ccccc2Br)[C@@H](c2ccccc2)NC12C(=O)Nc1ccc(Br)cc12` (stereo partly specified), for which the growth is 51.4%.
To `Brc1ccc(/C=N/Nc2ncnc3sc4c(c23)CCN(Cc2ccccc2)C4)cc1` belongs 43.7%.
In the case of `O=C(c1ccc(O)cc1)C1[C@H](c2ccc(Br)cc2)[C@@H](c2ccccc2)NC12C(=O)Nc1ccccc12` (stereo partly specified) it was 34.1%; in that of `O=c1[nH][nH]c(Nc2ccccc2)c1N=Nc1ccc(F)cc1`, 80.5%.
Consider `Cc1ccc(-c2nc3ccc(C(=O)N=Nc4c(O)[nH]c5ccc(Cl)cc45)cc3[nH]2)cc1`, for which the growth is -63.6% (active).
In the case of `COc1ccc(C(=O)Nc2ccc(-c3ccc4c(c3)NC(=O)/C4=C\c3ccc[nH]3)cc2)cc1` it was -36.8% (active); in that of `CNCc1cccc2c1OCCCCCC[C@@](C)(O)CC1(CC1)S(=O)(=O)c1ccc(cc1)-c1cnc(N)c(n1)C(=O)N2`, -76.9% (active).
To `COc1cccc2nc(Nc3ccc(F)c(NC(=O)c4ccc(CN5CCN(C)CC5)c(C(F)(F)F)c4)c3)ccc12` belongs 32.6%; to `CCOC(=O)C1NN(c2ccc(S(N)(=O)=O)cc2)c2nc3nc(-c4cccs4)cc(-c4cccs4)c3c(=O)n21` (stereo unspecified), 70.2%.
On to `O=C1Nc2cc(Cl)ccc2/C1=C/c1cccc(OCc2ccc(Br)cc2F)c1`, for which the growth was 39.1%.
In the case of `O=C(c1ccc(Cl)cc1)C1[C@H](c2ccccc2Br)[C@@H](c2ccccc2)NC12C(=O)Nc1ccc(Br)cc12` (stereo partly specified) it was 23.2%; in that of `O=c1[nH]n(C(=S)N/N=C/c2ccc(F)cc2)c(=O)c2ccccc12`, 82%.
For the compound `CC1(C)CC[C@]2(C(=O)O)CC[C@]3(C)C(=CC[C@@H]4[C@@]5(C)C/C(=C/c6ccncc6)[C@H](O)C(C)(C)[C@@H]5CC[C@]43C)[C@@H]2C1`, the growth is 42.6%.
To `CC1(C)CC[C@]23CC[C@]4(C)[C@H](CC[C@@H]5[C@@]6(C)CC[C@H](N)C(C)(C)[C@@H]6CC[C@]54C)[C@H]2[C@H]1OC3=O` belongs -90.3% (active); to `C#CCNC(=O)[C@]12CCC(C)(C)C[C@H]1C1=CC[C@@H]3[C@@](C)(CCC#N)[C@H](C(=C)C)CC[C@@]3(C)[C@]1(C)CC2`, 68.2%; to `COC1CC(Cn2cc(COc3ccc4ccc(=O)oc4c3)nn2)C(OCc2ccccc2)C(OCc2ccccc2)C1OCc1ccccc1` (stereo unspecified), 93.4%.
To `Cc1cccc2cc(-c3cc(-c4ccccc4)nc(=O)[nH]3)c(Cl)nc12` belongs 103%; to `Cc1ccc(CSc2nc(-c3ccc(F)cc3)c(C#N)c(=O)[nH]2)cc1`, 96.5%; to `O=C1Nc2cc(-c3ccc(NC(=O)c4cccc([N+](=O)[O-])c4)cc3)ccc2/C1=C/c1ccc[nH]1`, 52.3%.
To `C=C(C)[C@@H]1CC[C@]2(COP(=O)(OCC)OCC)CC[C@]3(C)[C@H](CC[C@@H]4[C@@](C)(CCCN)[C@H](C(=C)C)CC[C@]43C)[C@@H]12` belongs 23.2%; to `O=C(CS(=O)(=O)c1oc(-c2ccc(Cl)cc2)nc1S(=O)(=O)c1ccc(Cl)cc1)N1CCOCC1`, -8.45% (active); to `CN1CCN(c2ccc(Nc3nc(NCCCNC(=O)c4ccc(Cl)cc4)c4sccc4n3)cc2)CC1`, 70.6%.
`CN1CCN(c2ccc(Nc3nc(NCCNC(=O)c4ccc(C(F)(F)F)cc4)c4sccc4n3)cc2)CC1`: the growth is -33.2% (active).
To `O=C(NCCCCC(c1ccc(F)cc1)c1ccc(F)cc1)NCCCc1cccnc1` belongs 20.6%; to `O=C(c1ccc(Cl)cc1)C1[C@H](c2ccc(Br)cc2)[C@@H](c2ccccc2)NC12C(=O)Nc1ccc(Br)cc12` (stereo partly specified), -0.87% (active).
Consider `COc1ccc2[nH]c(O)c(N=NC(=O)COc3ccc(NC(=O)Nc4ccc(Cl)cc4)cc3)c2c1`, for which the growth was -21.6% (active).
To `CONC[C@]1(C)C=C2C(=O)[C@](C)(O)C3(CC3)C(C)=C2[C@H]1O` belongs -17.4% (active); to `COC[C@@H](CC(C)C)N=C1NC(=O)/C(=C/c2ccc3ncoc3c2)N1`, 53.7%.
In the case of `O=C(c1ccc(Cl)cc1)C1[C@H](c2ccccc2Br)[C@@H](c2ccccc2)NC12C(=O)Nc1ccccc12` (stereo partly specified) it was 25.9%.

Values taken from PubChem BioAssay (NCI).
